Four compounds from PubChem BioAssay can be followed below.

Molecules are shown by their SMILES. Where “and” joins values, the source holds several entries; their conditions need not be identical. Equal entries are not always repeated. Calls of active or inactive are those of the source.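 The calls were made as follows, unless noted: active = compounds whose cell count with miR-34 switched on is under 0.7 times the count with it off; inactive = the rest.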

Test [1] is described as follows: compounds altering viability of human ES cells (AID 493140; call rule not given here;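 also: cells exposed to compounds for four days before counting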). The following applies: human embryonic stem cell survival screen; stronger effect = higher value.
Test [2] can be described thus: P. berghei load reduction in hepatocytes – cell-based, HepG2, luciferase luminescence, HepG2 viability, primary screen (AID 624349; in the data active = parasite load remaining mostly below about 12%, no sharp cut-off; inactive = mostly above about 10%;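 also: 100% = mean of DMSO negative control wells on the same plate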). As to conditions: P. berghei liver stage in HepG2, luciferase luminescence, concentration not given here; parasite load remaining: stronger effect = lower value; viability: measured here: HepG2 viability without parasites.
Test [3] can be described thus: Wnt pathway potentiators raising nuclear beta-catenin – imaging, WNT3A-conditioned medium, mouse C2C12, NPC library, primary screen (AID 1117326; in the data active = nuclear beta-catenin stimulation mostly above about 4.2%, no sharp cut-off; inactive = mostly below about 10%). As to conditions: stronger effect = higher value.
Test [4] in a line: stimulators of insulin release from INS-1E, primary screen, cell-based, 5 mM glucose, NPC library (AID 1117329;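 active = compound raises insulin release from rat beta cells at 5 mM glucose, no numeric limit stated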). The following applies: rat INS-1E insulin secretion, at 10 µM, stronger effect = higher value.
Test [5] in a line: growth inhibition of GSK3B-pretreated HCT116 cells – cell-based, CellTiter-Glo, 0.2 to 20 µM (AID 1117336;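 active = compounds lowering colon cancer cell viability after pretreatment blocking the GSK3B kinase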). As to conditions: HCT116 viability after GSK3B inhibitor, at 20 µM, stronger effect = higher value. In general terms: Cellular ATP, detected with luciferase, serves as a proxy for viable cell number.
Test [6] in a line: inhibition of endothelial tube formation, primary screen, imaging, VEGF stimulated, CD31 staining, tube area, NPC library (AID 1117340;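 active = compound that reduces growth-factor-driven endothelial tube area in a mixed cell culture, no cutoff stated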). The following applies: VEGF-stimulated ADSC/ECFC co-culture, at 10 µM, stronger effect = higher value.
A short description of test [7]: GLP1 release stimulators, primary, NCI-H716, NPC library (AID 1117341;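 active = compound raises GLP1 secretion from the human gut endocrine cells, with no numeric limit stated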). As to conditions: NCI-H716 cells, at 10 µM, stronger effect = higher value.
Test [8] in a line: HCT116 colon cancer cell growth inhibition, primary screen, CellTiter-Glo luminescence, NPC library (AID 1117342;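 active = compounds that lower survival of HCT116 colon cancer cells in the luminescence readout, no numeric limit stated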). As to conditions: at 20 µM (top of the series).
Test [9] is described as follows: reduced SW480 viability measured with CellTiter-Glo, NPC library, primary (AID 1117343;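 active = compounds that lower viability of the colon cancer cells in the luminescence readout, with no numeric limit stated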). As to conditions: CellTiter-Glo luminescence; at 20 µM (top of the series) unless noted.
Test [10] in a line: NPC library primary testing for decreased DLD-1 cell viability via CellTiter-Glo (AID 1117346;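 active = compounds that lower survival of DLD-1 colon cancer cells in the luminescence readout, no cutoff given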). As to conditions: DLD-1 viability, CellTiter-Glo luminescence; at 20 µM (top of the series).
The nature of test [11]: EMT-state selective cytotoxicity in co-culture – imaging, PC-3E GFP, TEM4-18 mCherry, primary screen (AID 1345086;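 active = compounds killing one labelled cell type while sparing the other, by normalised counts and ratio limits, not self-fluorescent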;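 as to all read-outs here: cells exposed to compound for 72 h before imaging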;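 as to red/green cell ratio (normalised): normalised mesenchymal count divided by normalised epithelial count so high means epithelial killing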). As to conditions: PC-3E GFP / TEM4-18 mCherry co-culture, imaging cell counts, at 1 µM; for red/green cell ratio (normalised): actives lie on both sides, counts scaled to control wells, 1 = unselective.
A short description of test [12]: viability loss with induced miR-34 in A549 – imaging, A549 dox-inducible miR-34, nuclei and caspase counts, primary screen (AID 1347080). As to conditions: A549 miR-34 inducible, Hoechst nuclei count, 48 h.
Test [13] is described as follows: MELAS cybrid and Rieske KO viability enhancers – cell-based, MELAS cybrids, Rieske KO mouse fibroblasts, CellTiter-Glo, primary screen (AID 1508586;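 active = mean z-score across replicates of 1.96 or higher in either the MELAS or the Rieske mutant cell line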;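 also: z relative to plate mean and SD of compound and empty wells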). The following applies: low glucose.
The target in test [14] is NAD(+) hydrolase SARM1 (Homo sapiens) (UniProt Q6SZW1). The test can be described thus: blocking NAD cleavage by SARM1 SAM-TIR – cell lysate, NAD-Glo luminescence (AID 1508614;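 active = compound whose remaining NAD level is above about 45 nM, limit read from the data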;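 also: higher remaining NAD means stronger inhibition of SARM1 NADase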). The following applies: SAM-TIR HEK293T lysate NADase, at 1 µM, stronger effect = higher value.
Where [15] appears, read: measured here: epithelial PC-3E GFP cell survival.
Setting [16] is: measured here: mesenchymal TEM4-18 mCherry cell survival.
The mark [17] stands for this setting: stronger effect = lower value, cell number ratio, induced over uninduced.
The mark [18] stands for this setting: measured here: relative caspase fold change +Dox/-Dox.
The mark [19] stands for this setting: measured here: total cells with miR-34 induction, stronger effect = lower value.
Setting [20] is: measured here: total cells without miR-34 induction.
Setting [21] is: MELAS cybrid survival, CellTiter-Glo 48 h, stronger effect = higher value.
[22] abbreviates: Rieske KO mouse fibroblast survival, CellTiter-Glo 72 h.

Sequence of NAD(+) hydrolase SARM1 (Homo sapiens) (Q6SZW1 whole entry, looked up): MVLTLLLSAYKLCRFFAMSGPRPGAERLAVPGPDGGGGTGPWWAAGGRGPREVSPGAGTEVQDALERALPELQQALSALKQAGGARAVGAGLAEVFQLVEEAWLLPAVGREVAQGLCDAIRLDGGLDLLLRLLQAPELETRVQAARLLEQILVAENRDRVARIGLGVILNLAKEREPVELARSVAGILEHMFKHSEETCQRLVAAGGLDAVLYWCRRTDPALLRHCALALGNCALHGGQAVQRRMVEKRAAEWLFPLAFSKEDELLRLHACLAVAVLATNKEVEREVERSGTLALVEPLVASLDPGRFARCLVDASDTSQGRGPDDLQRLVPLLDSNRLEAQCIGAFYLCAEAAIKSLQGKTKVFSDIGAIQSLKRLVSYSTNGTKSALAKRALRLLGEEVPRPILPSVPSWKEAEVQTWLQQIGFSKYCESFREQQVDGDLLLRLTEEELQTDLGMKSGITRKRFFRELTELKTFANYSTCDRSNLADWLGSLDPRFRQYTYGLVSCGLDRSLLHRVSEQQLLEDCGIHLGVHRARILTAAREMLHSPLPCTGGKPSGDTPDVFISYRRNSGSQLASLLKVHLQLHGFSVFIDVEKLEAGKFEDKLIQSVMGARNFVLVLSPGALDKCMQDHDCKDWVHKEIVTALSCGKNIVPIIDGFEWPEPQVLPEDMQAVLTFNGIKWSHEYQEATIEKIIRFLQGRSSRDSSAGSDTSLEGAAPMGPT

For `C#CCN(C)CCCOc1ccc(Cl)cc1Cl`, the survival in test [1] was 8.67 (inactive). Further, the parasite load remaining in test [2] is 88.7% (inactive) and 89.7% (inactive). For the same compound, in test [2], the viability is 100% and 71.8%. Besides, the nuclear beta-catenin stimulation in test [3] (at 10 µM) was 0.3% (inactive); in test [3] (stimulation, at 2 µM), -0.5%. The insulin secretion stimulation in test [4] is -2.3% (inactive). The viability decrease in test [5] is -91.8% (inactive). In addition, the tube area decrease in test [6] was 22.3% (inactive). Further, in [7], the GLP1 secretion stimulation is -0.5% (inactive). Moreover, in test [8], the inhibition of viability is 2.63% (inactive). Further, the viability decrease (inhibition) in [9] was 48.3% (inactive); in [10], 13.7% (inactive). Moreover, the red/green cell ratio (normalised) in [11] is 1 (inactive). For the same compound, the normalised cell number in test [11] (setting [15]) and in test [11] (setting [16]) was 1.14 in each case. In addition, the fold change in [12] (setting [17]) was 1.02 (inactive) and 0.917 (inactive) and 0.833 (inactive); in test [12] (setting [18]), 0.924 and 0.754 and 1.44. Further, the cell count is 9600 and 8700 and 8160 in [12] (setting [19]); 9370 and 9480 and 9800 in test [12] (setting [20]). Also, the z-score in test [13] (setting [21]) is 0.667 (inactive); in [13] (setting [22]) it was 0.294. In [14], the remaining NAD is 10 nM (inactive).

Turning to `Cc1cc(=O)oc2cc(O)ccc12`, the survival in [1] was 5.33 (inactive). For the same compound, the parasite load remaining in [2] was 118% (inactive). For the same compound, the viability in [2] was determined as 98.7%. In addition, the nuclear beta-catenin stimulation in test [3] (at 10 µM) is -0.6% (inactive); in [3] (stimulation, at 2 µM) it was -0.4%. For the same compound, the insulin secretion stimulation in [4] was -1.7% (inactive). The viability decrease in test [5] is -10.2% (inactive). Besides, the tube area decrease in [6] was -7.2% (inactive). Moreover, the GLP1 secretion stimulation in test [7] is 3.1% (inactive). The inhibition of viability in test [8] is 13.6% (inactive). Besides, the viability decrease (inhibition) was 12.3% (inactive) in test [9] and -2.45% (inactive) in test [10]. The red/green cell ratio (normalised) in test [11] is 0.94 (inactive). In addition, the normalised cell number in test [11] (setting [15]) amounted to 1.05; in test [11] (setting [16]), 0.99. Further, the fold change in test [12] (setting [17]) is 0.873 (inactive) and 0.847 (inactive) and 0.939 (inactive); in test [12] (setting [18]) it was 1.07 and 1.58 and 0.709. Moreover, the cell count in [12] (setting [19]) was 8530 and 9030 and 8940; in [12] (setting [20]), 9770 and 10700 and 9520. Also, the z-score was -0.289 (inactive) and 0.464 (inactive) in test [13] (setting [21]); 0.286 and 0.338 in test [13] (setting [22]). For the same compound, in test [14], the remaining NAD was 10 nM (inactive).

On to `C[C@H]1[C@H](NC(=O)/C(=N/OC(C)(C)C(=O)O)c2csc(N)n2)C(=O)N1S(=O)(=O)O` (stereo in doubt), for which the nuclear beta-catenin stimulation in [3] (at 10 µM) was 5% (inactive); in test [3] (stimulation, at 2 µM), -0.4%. In addition, the insulin secretion stimulation in test [4] is 0.1% (inactive). The viability decrease in test [5] was -16.4% (inactive). For the same compound, the tube area decrease in test [6] is 11.9% (inactive). The GLP1 secretion stimulation in test [7] was -1.9% (inactive). Moreover, the inhibition of viability in test [8] was 0.97% (inactive). The viability decrease (inhibition) in [9] is 25.1% (inactive); in test [10], -11.3% (inactive). Moreover, in [11], the red/green cell ratio (normalised) is 1.32 (inactive). The normalised cell number in [11] (setting [15]) is 0.82; in test [11] (setting [16]) it was 1.08.

As to `OC(CCN1CCCCC1)(c1ccccc1)C1CC2C=CC1C2` (stereo not drawn), the survival in [1] was 9.67 (inactive). In addition, the parasite load remaining in test [2] was 61.4% (inactive) and 36.1% (inactive). Also, the viability in test [2] was 78.3% and 106%. Moreover, the nuclear beta-catenin stimulation is 0.3% (inactive) in [3] (at 10 µM) and -0.7% in test [3] (stimulation, at 2 µM). Also, in [4], the insulin secretion stimulation is 4.5% (inactive). In [5], the viability decrease is -65.7% (inactive). The tube area decrease in test [6] was 1.4% (inactive). The GLP1 secretion stimulation in [7] is -4% (inactive). The inhibition of viability in test [8] is 36.4% (inactive). Further, the viability decrease (inhibition) in test [9] was 39.6% (inactive); in test [10] it was 2.7% (inactive). The red/green cell ratio (normalised) in [11] is 0.98 (inactive). Further, the results for the normalised cell number in test [11] (setting [15]) and in [11] (setting [16]) were 0.85 and 0.83, respectively. The fold change in test [12] (setting [17]) was 1.01 (inactive) and 0.963 (inactive) and 0.83 (inactive); in [12] (setting [18]), 1.73 and 0.774 and 4.12. Besides, the cell count in test [12] (setting [19]) was 10100 and 7400 and 10600; in test [12] (setting [20]) it was 9960 and 7680 and 12700. The figures for the z-score in test [13] (setting [21]) and in test [13] (setting [22]) were -0.399 (inactive) and 0.122, respectively. Also, the remaining NAD in test [14] was 10 nM (inactive).

What is called viability is a read-out of living cells in per cent, often relative to untreated cells.
